In PubChem BioAssay AID1508600 (Functional Genomics Laboratory (NCATS/FGL), 2020):
In all, about 53,000 sequences went through this assay and about 3,700 (7%) were called active.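 Rule for the calls: active = gene knockdowns whose robust z-score for IL-1 alpha signal is at least 2 or at most -2, so actives lie on both sides; inactive = the rest.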 This excerpt belongs to a sample that is enriched for actives.

Assay: Components of the Cytosolic LPS Sensing Pathway: Gene Identification via Genome-wide siRNA Screen;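 note: robust z of the log signal after scaling to non-targeting control siRNA wells of the plate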
Conditions: RAW264.7 macrophages, IL-1a HTRF, actives lie on both sides, screened at 100 nM (by protocol), cells primed 5 h with Pam3CSK4 first
In short: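 RAW264.7 mouse macrophages reverse-transfected with single siRNAs (100 nM final) for 48h, primed with Pam3CSK4 for 5 hours, then transfected with LipidA for 24 hour. Supernatant IL-1a read by HTRF; values normalized to negative-control median, log-transformed robust z-scores.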
With GGACCUUCUUCAAGAAAGUTT against Olfr430 the z-score was 0.0987 (inactive). For GGAUCAGUACCCGUAUUUGTT against Plin2, the z-score was -2.38 (active). For GCUCGAUCAUGGGCCUAUATT against Crls1, the z-score was -0.189 (inactive). In the case of CCAGUGGAAAUAACUUGUGTT against Fam53a, the z-score is reported as 1.58 (inactive). For CCGCCGAUGAGUUUGUUAATT against Hsd17b3, the z-score was 1.2 (inactive). For CCUGGUGUUCGUGUACCUGTT against Cdk5r2, the z-score was 3.1 (active). In the case of GGAGUAUGCGUACCUGAAGTT against Nr0b2, the z-score is reported as -0.903 (inactive). With GGAUCUUUUCAGGUUCUAATT against Olfr659 the z-score was 0.377 (inactive). In the case of GCUAAAGUGACCUUAAAACTT against Phactr4, the z-score is reported as -0.382 (inactive). In the case of CCAAUGGCGAGACAACUACTT against Aldoa, the z-score is reported as 0.182 (inactive). In the case of CCUCUGUCAGUUGGUUAACTT against Mon2, the z-score is reported as -2.33 (active). For GGAUGAUAUCGGAGCCUGCTT against Clec4g, the z-score was 0.392 (inactive). For GUUUCUCGAAGAGCAUCCUTT against Cyb5a, the z-score was 0.732 (inactive). With GCACAUUGUCUAGUAGUAATT against Zfp280d the z-score was -0.622 (inactive). In the case of GGGUGAUAAGCAGUUAUACTT against Wdr75, the z-score is reported as 1.33 (inactive). In the case of GGGAACAGGAGAAAACGGATT against Bnipl, the z-score is reported as 1.2 (inactive). In the case of GGAAUUUUUAGGAAUGGUGTT against Slc35f2, the z-score is reported as -1.38 (inactive). With CCUACAGAAUAGAAAAUUCTT against Elmod2 the z-score was -0.161 (inactive). With GGUGAUUGUCAAGAUUAUGTT against Olfr651 the z-score was -2.1 (active). For GGAAAAUUCCAGAAACCAUTT against Mettl8, the z-score was 0.608 (inactive). For GGAUCUGGAAUCACUGUUUTT against Lmnb2, the z-score was -0.451 (inactive). In the case of CCUGGAUGCAUGGUUAUUATT against Cyp2ab1, the z-score is reported as 2.69 (active). For CGUGAAAAAGUUAGCAAGUTT against Tars2, the z-score was 0.198 (inactive). With CCACAGUACGCUGAAAUCCTT against Morf4l1 the z-score was -2.27 (active). For CCAAAGCUAAAACGGGUGGTT against Tppp3, the z-score was 0.597 (inactive). For GCUGCAUAGAAUGACACGATT against Pip5kl1, the z-score was 0.851 (inactive). In the case of “GGGUAGGAGGAAAGUGUUCTT against Olfr1093”, the z-score is reported as 1.55 (inactive). In the case of GCAACUGAAUUCCAGUUUUTT against Ugt1a2, the z-score is reported as -0.0905 (inactive). For GGAACCUAUCCAAGAAGUATT against Ckap2, the z-score was 0.428 (inactive). In the case of CGAUGAGAGUCCACUCCCATT against Cox18, the z-score is reported as -3.19 (active). For GGCGUGAUCGCUCUCCAAUTT against Ncoa5, the z-score was 0.834 (inactive). In the case of GGACUCAGAUAUCUUUCAGTT against Adck1, the z-score is reported as -0.328 (inactive). With GGAUGGUUUUCAUUUGCUUTT against Cd300ld the z-score was -0.606 (inactive). For GGUUCUCCAAACUCUGCCATT against Arhgap1, the z-score was 2.29 (active). With GGAGGAAGCUCAUCUAUGATT against Rpl7 the z-score was 0.964 (inactive). For CGCAGGACUAUAAACUGAATT against Ptdss2, the z-score was 0.954 (inactive). With GGUGUUCAGGAGAUGAUGCTT against Cdt1 the z-score was 0.0123 (inactive). With GGGAAUGAACCUAGAAGAGTT against Tymp the z-score was -1.2 (inactive). For GGAUCAAACAAAUCAUCAATT against Plscr4, the z-score was -0.895 (inactive). In the case of GCAAGGUAUUCCAUGCUCATT against Psg27, the z-score is reported as -0.616 (inactive). With GCCGUGGAUCGAAUAAUUCTT against Coq7 the z-score was -1.03 (inactive). In the case of GGGAUUUAAAAGGAAAUGUTT against Gbp7, the z-score is reported as -1.05 (inactive). With GGACAGAAUUGAAAUGCCUTT against Ropn1l the z-score was -2.08 (active). For CGAGCUUUGAAAGUUUAAUTT against Pcsk2, the z-score was 0.591 (inactive). In the case of GCCAGAACCGCAUAUUCUUTT against Cks2, the z-score is reported as -0.481 (inactive). In the case of GAAGUCUGUGACCAGUUCCTT against Fgf2os, the z-score is reported as 0.735 (inactive). For CGACCAUUCCUUUGAGUUATT against Atl1, the z-score was 3.09 (active). With GGAGAAUAUGUCGUCAUGATT against Gabra3 the z-score was -1.09 (inactive). In the case of GCCAAUUGGACCUUAGAAATT against Nup107, the z-score is reported as -2.58 (active). With “GGGAAGUCCAAAUAACGGATT against Zfp184” the z-score was 0.136 (inactive). For GGUUGUAUGUUGUGUGUUUTT against Cyrib, the z-score was 2.36 (active). In the case of GGUGAUUUUCGAUAUACACTT against Dclre1b, the z-score is reported as 0.257 (inactive). With GGUUUUCACCAUAUGCAGCTT against Zfp353-ps the z-score was 0.267 (inactive). In the case of GGAAAUGUUUAUCACGGUUTT against Scube2, the z-score is reported as 2.05 (active). In the case of CCUACAGCCACCUAAUAGATT against Olfr1196, the z-score is reported as -0.346 (inactive). With GGAUGUGCCAUUGAAGAUCTT against Atg4c the z-score was 2.07 (active). For GCAUUGAAGUCACCUCCACTT against Clcn2, the z-score was 0.161 (inactive). In the case of GCACAUAUCACGCUACCUGTT against Lrrc75b, the z-score is reported as -0.0605 (inactive). In the case of GGAAGAAGACUCAGAAAGUTT against Prkag2, the z-score is reported as 1.43 (inactive). With GGAGUUUUCUCGAAACUUCTT against Fate1 the z-score was 0.993 (inactive). For GGUGAUGAAAAAGGACAGCTT against Oit1, the z-score was 0.0982 (inactive). In the case of GGACAACGUAGCCUUCGUUTT against Ncln, the z-score is reported as -0.562 (inactive). In the case of CCUGUUAAUGACACCCACGTT against Slc37a2, the z-score is reported as -0.886 (inactive). For CGUGUAAACGCAAUUAAAATT against Zfp870, the z-score was 0.272 (inactive). For GGAAAGAUUCCGAACAAUUTT against Rab8b, the z-score was 2.12 (active). For GGAGCUGAUAAGAAAACUATT against Gbp2, the z-score was 0.486 (inactive). In the case of GGAUUUUGUUGACAAUGAUTT against Ncaph, the z-score is reported as -0.0936 (inactive). With GGUCAUUGCAUCUGACAAGTT against Pcdha2 the z-score was 0.109 (inactive). For GGCCGACUUGAUCAAUAACTT against Hsp90aa1, the z-score was -0.164 (inactive).
